Measured values reported in PubChem BioAssay (NCATS).
Inconclusive results are not listed. Entries that show only a call come without a potency. The source made the active and inactive calls. The call rests on the fitted dose curve; in most records, active means well fitted curve in the direction sought with a large enough effect; inconclusive means small, poorly fitted or top-dose-only effect, or another doubt; inactive means no such curve, though single readings can be large; an effect the other way counts as inactive or inconclusive.

Tests used:
[1] = qHTS of pediatric cancer cell lines to identify multiple opportunities for drug repurposing: Primary screen for A673 cells (AID 1347092); further: nearly all actives have a fitted effect of over 45% in size; further: potency means the concentration at half of the fitted maximal effect
Outline: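 Titration-based qHTS on A673 cells: MIPE compounds spanned 11 points (0.78 nM to 46 µM final), NPC compounds 8 points (0.59 nM to 46 µM final). Viability after 48 h was measured by ATP luminescence.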

[2] = qHTS of pediatric cancer cell lines to identify multiple opportunities for drug repurposing: Primary screen for BT-37 cells (AID 1347094); further: potency means the concentration at half of the fitted maximal effect
Outline: (§1)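 Plated cells (500-1,000 per well, growth media) were allowed to settle for 5 hours, treated with compound dilutions for 48 hours, then lysed with CellTiter-Glo for 15 min at room temperature before luminescence reading.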

[3] = qHTS of pediatric cancer cell lines to identify multiple opportunities for drug repurposing: Primary screen for NB-EBc1 cells (AID 1347095); further: potency means the concentration at half of the fitted maximal effect
Outline: as §1

[4] = qHTS of pediatric cancer cell lines to identify multiple opportunities for drug repurposing: Primary screen for U-2 OS cells (AID 1347096); further: nearly all actives have a fitted effect of over 50% in size; further: potency means the concentration at half of the fitted maximal effect
Outline: (§2)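 Cells (500-1,000/well) rested 5 h, then received compounds for 48 h; metabolically active cells were measured by CellTiter-Glo luminescence. Final concentrations spanned up to 46 µM (MIPE, 11-point) or 0.59 nM-46 µM (NPC, 8-point) in primary screens, 11-point in follow-ups.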

[5] = qHTS of pediatric cancer cell lines to identify multiple opportunities for drug repurposing: Primary screen for Saos-2 cells (AID 1347097); further: nearly all actives have a fitted effect of over 40% in size; further: potency means the concentration at half of the fitted maximal effect
Outline: as §1

[6] = qHTS of pediatric cancer cell lines to identify multiple opportunities for drug repurposing: Primary screen for SK-N-SH cells (AID 1347098); further: nearly all actives have a fitted effect of over 65% in size; further: potency means the concentration at half of the fitted maximal effect
Outline: as §2

[7] = qHTS of pediatric cancer cell lines to identify multiple opportunities for drug repurposing: Primary screen for NB1643 cells (AID 1347099); further: nearly all actives have a fitted effect of over 50% in size; further: potency means the concentration at half of the fitted maximal effect
Outline: as §1

[8] = qHTS of pediatric cancer cell lines to identify multiple opportunities for drug repurposing: Primary screen for LAN-5 cells (AID 1347100); further: potency means the concentration at half of the fitted maximal effect
Outline: as §2

[9] = qHTS of pediatric cancer cell lines to identify multiple opportunities for drug repurposing: Primary screen for BT-12 cells (AID 1347101); further: nearly all actives have a fitted effect of over 25% in size
Outline: as §2

[10] = qHTS of pediatric cancer cell lines to identify multiple opportunities for drug repurposing: Primary screen for Rh18 cells (AID 1347102); further: nearly all actives have a fitted effect of over 65% in size; further: potency means the concentration at half of the fitted maximal effect
Outline: as §2

[11] = qHTS of pediatric cancer cell lines to identify multiple opportunities for drug repurposing: Primary screen for OHS-50 cells (AID 1347103); further: nearly all actives have a fitted effect of over 40% in size; further: potency means the concentration at half of the fitted maximal effect
Outline: as §2

[12] = qHTS of pediatric cancer cell lines to identify multiple opportunities for drug repurposing: Primary screen for RD cells (AID 1347104); further: nearly all actives have a fitted effect of over 55% in size; further: potency means the concentration at half of the fitted maximal effect
Outline: as §1

[13] = qHTS of pediatric cancer cell lines to identify multiple opportunities for drug repurposing: Primary screen for MG 63 (6-TG R) cells (AID 1347105); further: nearly all actives have a fitted effect of over 50% in size; further: potency means the concentration at half of the fitted maximal effect
Outline: as §1

[14] = qHTS of pediatric cancer cell lines to identify multiple opportunities for drug repurposing: Primary screen for control Hh wild type fibroblast cells (AID 1347106);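 further: series mostly up to about 46 µM; a drop in luminescence marks cytotoxicity and a rise apparent proliferation; nearly all actives have a fitted effect of over 55% in size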
Outline: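 Viability after 48 h compound treatment at 37C, 500-1,000 cells/well, read as ATP luminescence with CellTiter-Glo. Primary screens used 11-point (MIPE, 0.78 nM-46 µM) or 8-point (NPC, 0.59 nM-46 µM) final concentrations; follow-up screens used 11-point dilutions.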

[15] = qHTS of pediatric cancer cell lines to identify multiple opportunities for drug repurposing: Primary screen for Rh30 cells (AID 1347107); further: series mostly up to about 46 µM; nearly all actives have a fitted effect of over 75% in size
Outline: as §2

[16] = qHTS of pediatric cancer cell lines to identify multiple opportunities for drug repurposing: Primary screen for Rh41 cells (AID 1347108); further: nearly all actives have a fitted effect of over 70% in size; further: potency means the concentration at half of the fitted maximal effect
Outline: as §1

[17] = qHTS of pediatric cancer cell lines to identify multiple opportunities for drug repurposing: Primary screen for SK-N-MC cells (AID 1347093); further: potency means the concentration at half of the fitted maximal effect
Outline: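 Metabolically active cells were quantified by ATP-dependent luminescence (CellTiter-Glo, 15 min at room temperature) following 48 h treatment. Cells had been plated at 500-1,000 per well and settled for 5 h beforehand.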

[18] = qHTS of pediatric cancer cell lines to identify multiple opportunities for drug repurposing: Confirmatory screen for NB1643 cells (AID 1347109); further: nearly all actives have a fitted effect of over 45% in size; further: potency means the concentration at half of the fitted maximal effect
Outline: as §2

[19] = qHTS of pediatric cancer cell lines to identify multiple opportunities for drug repurposing: Confirmatory screen for A673 cells (AID 1347110);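 further: cells exposed to compound for 48 h before the viability read; nearly all actives have a fitted effect of over 65% in size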; further: potency means the concentration at half of the fitted maximal effect
Outline: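 Forty-eight-hour viability assay. Follow-up compounds ran at 11-point dilutions; positive control bortezomib at 2.3 uM final, neutral control DMSO.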

[20] = qHTS of pediatric cancer cell lines to identify multiple opportunities for drug repurposing: Confirmatory screen for SK-N-MC cells (AID 1347111);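 further: cells exposed to compound for 48 h before the readout; nearly all actives have a fitted effect of over 70% in size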; further: potency means the concentration at half of the fitted maximal effect
Outline: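 Seed 500-1,000 cells/well; rest 5 h at 37 degrees C. Pin-transfer compounds, 11-point titration. Incubate 48 h. Add CellTiter-Glo, 15 min RT, read luminescence.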

| SMILES | Potency [1] | Potency [2] | Potency [3] | Potency [4] | Potency [5] | Potency [6] | Potency [7] | Potency [8] | Potency [9] | Potency [10] | Potency [11] | Potency [12] | Potency [13] | Potency [14] | Potency [15] | Potency [16] | Potency [17] | Potency [18] | Potency [19] | Potency [20] |
| --- | --- | --- | --- | --- | --- | --- | --- | --- | --- | --- | --- | --- | --- | --- | --- | --- | --- | --- | --- | --- |
| O=C(C=Cc1ccc(/C=C/C(=O)Nc2ccc(C3=NCCN3)cc2)cc1)Nc1ccc(C2=NCCN2)cc1 | inactive | inactive | inactive | inactive | inactive | inactive | inactive | inactive | inactive | inactive | inactive | inactive | inactive | inactive | inactive | inactive |  |  |  |  |
| CCOC(=O)C1=C[C@]2(CC)CCCN3CCc4c(n1c1ccccc41)[C@@H]32 |  | inactive | inactive | inactive |  |  | inactive |  | inactive | inactive | 24.3 µM (active) |  |  | inactive | inactive | inactive | 13.2 µM (active) |  |  |  |
| O=S(=O)(N=Cc1c(O)ccc2ccccc12)c1cccs1 |  | inactive |  | inactive | 18.7 µM (active) | inactive |  |  |  | inactive |  | inactive | 2.35 µM (active) |  |  | 3.72 µM (active) | 9.35 µM (active) |  |  |  |
| O=c1[nH]cnc2[nH]ncc12 | inactive | inactive | inactive | inactive | inactive | inactive | inactive | inactive | inactive | inactive | 21.7 µM (active) | inactive | inactive | inactive |  | inactive |  |  |  |  |
| Cc1c(C)c2c(c(C)c1O)CCC(C)(COc1ccc(CC3SC(=O)NC3=O)cc1)O2 (stereo unspecified) | inactive | inactive | inactive | inactive | inactive | inactive | inactive | inactive |  | inactive | inactive | inactive | inactive | inactive | inactive | inactive |  | inactive | inactive | inactive |
| CCCc1nn(C)c2c(=O)[nH]c(-c3cc(S(=O)(=O)N4CCN(C)CC4)ccc3OCC)nc12 | inactive | inactive | inactive | inactive | inactive | inactive |  |  |  | inactive |  |  | inactive | inactive |  |  |  |  |  |  |
| Cc1cnc(Nc2ccc(OCCN3CCCC3)cc2)nc1Nc1cccc(S(=O)(=O)NC(C)(C)C)c1 |  | inactive | inactive | inactive | inactive |  | 23.5 µM (active) |  |  | inactive |  | inactive |  | inactive | inactive | inactive | 18.7 µM (active) |  |  |  |
| Nc1nc2[nH]cc(CCc3ccc(C(=O)N[C@@H](CCC(=O)O)C(=O)O)cc3)c2c(=O)[nH]1 |  | inactive | 1.48 µM (active) | inactive |  | inactive | inactive |  | inactive | inactive | inactive |  |  | inactive | inactive |  | 0.132 µM (active) | 20.8 µM (active) | 2.33 µM (active) | 0.147 µM (active) |
| Cn1c(=O)c(F)c(Nc2ccc(I)cc2F)c2c(=O)n(C[C@@H](O)CO)cnc21 | inactive |  |  | 5.9 µM (active) |  | 6.81 µM (active) |  |  |  | 20.9 µM (active) | inactive | 0.0296 µM (active) | inactive |  | inactive |  |  |  |  |  |
| COc1ccc([C@@H]2CC(=O)c3c(O)cc(O[C@@H]4O[C@H](CO[C@@H]5O[C@@H](C)[C@H](O)[C@@H](O)[C@@H]5O)[C@@H](O)[C@H](O)[C@@H]4O)cc3O2)cc1O |  | inactive | inactive | inactive | inactive | inactive | inactive |  | inactive | inactive | inactive | inactive | inactive | inactive |  | inactive | 16.6 µM (active) |  |  |  |
| COc1ccccc1[C@H](c1cccc2ccccc12)[C@@](C)(C#N)C(=O)N1CCC(c2cccc(C(F)(F)F)c2)CC1 |  | 17.2 µM (active) | 6.62 µM (active) |  |  | 19.2 µM (active) |  |  |  |  | 1.09 µM (active) |  |  | inactive | inactive | 5.9 µM (active) | 1.18 µM (active) |  |  |  |
| CNCc1ccc(-c2[nH]c3cc(F)cc4c3c2CCNC4=O)cc1 | 4.69 µM (active) |  |  | inactive | inactive |  |  |  | inactive | inactive | inactive |  | inactive | inactive |  | inactive |  |  | 0.147 µM (active) | 6.57 µM (active) |
| COCCNCCCn1c(C(=O)CF)c(-c2ccc(C)cc2)c2c(N)ncnc21 | 23.5 µM (active) | inactive | inactive | inactive |  |  |  | inactive | inactive |  |  | inactive |  | inactive |  | inactive |  |  |  |  |
| Cc1cc2c(F)c(Oc3ncnn4cc(OC[C@@H](C)O)c(C)c34)ccc2[nH]1 |  | 27.3 µM (active) | 13.2 µM (active) |  | 18.7 µM (active) | 24.1 µM (active) |  | 20.9 µM (active) |  |  | 30.6 µM (active) |  |  | inactive |  |  | 0.264 µM (active) |  |  |  |
